# Experimental data: the supplement of paper PMC10037445
# Whole data set: some 2,900 compounds, median “NF-kB SEAP reporter activity, fold change vs agonist alone” near 0.99, cut for the highest 2% near 2.6. The sample as a whole holds a higher share of the highest values than the screen did.
# Tests used:
# RAW-Dual [1] = test: NF-kB SEAP reporter activity, fold change vs agonist alone; higher = enhanced NF-kB activity
# Summary of the method: (§1)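 RAW-Dual macrophages (50,000 cells/well in DMEM, 384-well plates) received 50 nL of library stock by pin tool, then a PRR agonist 1 h later, and were kept at 37 °C, 5% CO2. After 20 hours, supernatant was read for IRF by QuantiLuc luminescence and for NF-κB by QuantiBlue absorbance at 620 nm. Reporter activity is fold change over agonist-alone wells. Cytotoxic wells had IncuCyte confluency below 70% of agonist controls in both mask sets.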
# RAW-Dual [2] = test: NF-kB SEAP reporter activity, fold change vs agonist alone; cytotoxicity flag (confluency mask): not cytotoxic; higher = enhanced NF-kB activity
# Summary of the method: as §1
# RAW-Dual [3] = test: NF-kB SEAP reporter activity, fold change vs agonist alone; cytotoxicity flag (confluency mask): cytotoxic (confluency <70% of control); higher = enhanced NF-kB activity
# Summary of the method: as §1
# [4] = library stock concentration (final ~1000-fold dilution): 10 mM, cytotoxicity flag (confluency mask): not cytotoxic, agonist: Imiquimod (TLR7) […]
# [5] = library stock concentration (final ~1000-fold dilution): 10 mM, cytotoxicity flag (confluency mask): not cytotoxic, agonist: MPLA (TLR4) […]
# [6] = agonist: ODN 1826 (TLR9) 0.5 ug/mL
# [7] = agonist: Pam2CSK4 (TLR2/6) 0.1 ug/mL
# [8] = agonist: Pam3CSK4 (TLR2/1) 0.1 ug/mL
# [9] = library stock concentration (final ~1000-fold dilution): 10 mM, cytotoxicity flag (confluency mask): cytotoxic (confluency <70% of control), agonist: MPLA (TLR4) […]
smiles,measurement,setting,value
Cl.Cl.NC1CCC(NC2CC2c2ccccc2)CC1 (configuration not stated),NF-kB SEAP reporter activity,RAW-Dual [1]; [4],1.03
same,NF-kB SEAP reporter activity,RAW-Dual [1]; [5],1.37
Cl.Cl.NC1CCC(NC2CC2c2ccccc2)CC1 (configuration not stated) (library stock concentration (final ~1000-fold dilution): 10 mM),NF-kB SEAP reporter activity,RAW-Dual [2]; agonist: LPS (TLR4) 0.1 ug/mL,1.25
same,NF-kB SEAP reporter activity,RAW-Dual [2]; [6],0.222
same,NF-kB SEAP reporter activity,RAW-Dual [2]; [7],0.869
same,NF-kB SEAP reporter activity,RAW-Dual [2]; [8],0.615
CC12CCC(=O)C=C1C=CC1C2CCC2(C)C1CCC21CCC(=O)O1 (configuration not stated) (library stock concentration (final ~1000-fold dilution): 10 mM),NF-kB SEAP reporter activity,RAW-Dual [2]; agonist: LPS (TLR4) 0.1 ug/mL,0.949
same,NF-kB SEAP reporter activity,RAW-Dual [2]; [6],1.05
same,NF-kB SEAP reporter activity,RAW-Dual [2]; [7],0.849
same,NF-kB SEAP reporter activity,RAW-Dual [2]; [8],0.874
CC12CCC(=O)C=C1C=CC1C2CCC2(C)C1CCC21CCC(=O)O1 (configuration not stated),NF-kB SEAP reporter activity,RAW-Dual [1]; [5],1.05
Cl.O=C1Cc2cc(CCN3CCN(c4nsc5ccccc45)CC3)c(Cl)cc2N1,NF-kB SEAP reporter activity,RAW-Dual [1]; [4],0.412
same,NF-kB SEAP reporter activity,RAW-Dual [1]; [5],0.73
Cl.O=C1Cc2cc(CCN3CCN(c4nsc5ccccc45)CC3)c(Cl)cc2N1 (library stock concentration (final ~1000-fold dilution): 10 mM),NF-kB SEAP reporter activity,RAW-Dual [2]; agonist: LPS (TLR4) 0.1 ug/mL,0.912
same,NF-kB SEAP reporter activity,RAW-Dual [2]; [6],0.338
same,NF-kB SEAP reporter activity,RAW-Dual [2]; [7],0.746
same,NF-kB SEAP reporter activity,RAW-Dual [2]; [8],0.865
O=C1Nc2ccc(CN3C(=O)CSC3=O)cc2/C1=C/c1cc(CN2CCOCC2)c[nH]1,NF-kB SEAP reporter activity,RAW-Dual [1]; [4],1.07
same,NF-kB SEAP reporter activity,RAW-Dual [1]; [5],1.43
O=C1Nc2ccc(CN3C(=O)CSC3=O)cc2/C1=C/c1cc(CN2CCOCC2)c[nH]1 (library stock concentration (final ~1000-fold dilution): 10 mM),NF-kB SEAP reporter activity,RAW-Dual [2]; agonist: LPS (TLR4) 0.1 ug/mL,1.89
same,NF-kB SEAP reporter activity,RAW-Dual [2]; [6],1.3
same,NF-kB SEAP reporter activity,RAW-Dual [2]; [7],0.605
same,NF-kB SEAP reporter activity,RAW-Dual [2]; [8],1.13
CCC(=O)OC(OP(=O)(CCCCc1ccccc1)CC(=O)N1CC(C2CCCCC2)CC1C(=O)O)C(C)C (configuration not stated),NF-kB SEAP reporter activity,"RAW-Dual [1]; library stock concentration (final ~1000-fold dilution): 10 mM water, cytotoxicity flag (confluency mask): not cytotoxic, agonist: Imiquimod (TLR7) […]",0.795
same,NF-kB SEAP reporter activity,"RAW-Dual [1]; library stock concentration (final ~1000-fold dilution): 10 mM water, cytotoxicity flag (confluency mask): not cytotoxic, agonist: MPLA (TLR4) […]",0.935
CCC(=O)OC(OP(=O)(CCCCc1ccccc1)CC(=O)N1CC(C2CCCCC2)CC1C(=O)O)C(C)C (configuration not stated) (library stock concentration (final ~1000-fold dilution): 10 mM water),NF-kB SEAP reporter activity,RAW-Dual [2]; agonist: LPS (TLR4) 0.1 ug/mL,0.941
same,NF-kB SEAP reporter activity,RAW-Dual [2]; [6],1.05
same,NF-kB SEAP reporter activity,RAW-Dual [2]; [7],1.01
same,NF-kB SEAP reporter activity,RAW-Dual [2]; [8],0.946
CN(C)c1ccc(O)c2c1CC1CC3C(N(C)C)C(=O)C(C(N)=O)=C(O)C3(O)C(=O)C1=C2O (configuration not stated),NF-kB SEAP reporter activity,"RAW-Dual [1]; library stock concentration (final ~1000-fold dilution): 5 mM, cytotoxicity flag (confluency mask): not cytotoxic, agonist: Imiquimod (TLR7) […]",1.25
same,NF-kB SEAP reporter activity,"RAW-Dual [1]; library stock concentration (final ~1000-fold dilution): 5 mM, cytotoxicity flag (confluency mask): not cytotoxic, agonist: MPLA (TLR4) […]",0.933
CN(C)c1ccc(O)c2c1CC1CC3C(N(C)C)C(=O)C(C(N)=O)=C(O)C3(O)C(=O)C1=C2O (configuration not stated) (library stock concentration (final ~1000-fold dilution): 5 mM),NF-kB SEAP reporter activity,RAW-Dual [2]; agonist: LPS (TLR4) 0.1 ug/mL,1.03
same,NF-kB SEAP reporter activity,RAW-Dual [2]; [6],1.15
same,NF-kB SEAP reporter activity,RAW-Dual [2]; [7],0.833
same,NF-kB SEAP reporter activity,RAW-Dual [2]; [8],0.759
CN(C)CCC=C1c2ccccc2C(C)(C)c2ccccc21.Cl,NF-kB SEAP reporter activity,RAW-Dual [1]; [9],1.4
CN(C)CCC=C1c2ccccc2C(C)(C)c2ccccc21.Cl (library stock concentration (final ~1000-fold dilution): 10 mM),NF-kB SEAP reporter activity,RAW-Dual [3]; agonist: LPS (TLR4) 0.1 ug/mL,1.45
same,NF-kB SEAP reporter activity,RAW-Dual [3]; [6],0.727
same,NF-kB SEAP reporter activity,RAW-Dual [3]; [7],0.53
same,NF-kB SEAP reporter activity,RAW-Dual [3]; [8],0.8
O=C(NO)c1cnc(NC2(c3ccccc3)CC2)nc1 (library stock concentration (final ~1000-fold dilution): 10 mM),NF-kB SEAP reporter activity,RAW-Dual [3]; agonist: LPS (TLR4) 0.1 ug/mL,2.94
same,NF-kB SEAP reporter activity,RAW-Dual [3]; [6],1.6
same,NF-kB SEAP reporter activity,RAW-Dual [3]; [7],0.654
same,NF-kB SEAP reporter activity,RAW-Dual [3]; [8],1.4
O=C(NO)c1cnc(NC2(c3ccccc3)CC2)nc1,NF-kB SEAP reporter activity,"RAW-Dual [1]; library stock concentration (final ~1000-fold dilution): 10 mM, cytotoxicity flag (confluency mask): cytotoxic (confluency <70% of control), agonist: Imiquimod (TLR7) […]",1.46
same,NF-kB SEAP reporter activity,RAW-Dual [1]; [9],2.22
CC(C)NCC(O)COc1ccc(COCCOC(C)C)cc1.O=C(O)/C=C/C(=O)O (configuration not stated),NF-kB SEAP reporter activity,RAW-Dual [1]; [4],0.869
same,NF-kB SEAP reporter activity,RAW-Dual [1]; [5],1.02
CC(C)NCC(O)COc1ccc(COCCOC(C)C)cc1.O=C(O)/C=C/C(=O)O (configuration not stated) (library stock concentration (final ~1000-fold dilution): 10 mM),NF-kB SEAP reporter activity,RAW-Dual [2]; agonist: LPS (TLR4) 0.1 ug/mL,1.05
same,NF-kB SEAP reporter activity,RAW-Dual [2]; [6],0.873
same,NF-kB SEAP reporter activity,RAW-Dual [2]; [7],0.984
same,NF-kB SEAP reporter activity,RAW-Dual [2]; [8],1.03
Cc1ccc(-c2c(-c3nn(C)c4ncnc(N5CCC(N6CCCCC6)C5)c34)cnn2C)cc1 (configuration not stated) (library stock concentration (final ~1000-fold dilution): 10 mM),NF-kB SEAP reporter activity,RAW-Dual [2]; agonist: LPS (TLR4) 0.1 ug/mL,1.57
same,NF-kB SEAP reporter activity,RAW-Dual [2]; [6],0.856
same,NF-kB SEAP reporter activity,RAW-Dual [2]; [7],1.21
same,NF-kB SEAP reporter activity,RAW-Dual [2]; [8],1.16
Cc1ccc(-c2c(-c3nn(C)c4ncnc(N5CCC(N6CCCCC6)C5)c34)cnn2C)cc1 (configuration not stated),NF-kB SEAP reporter activity,RAW-Dual [1]; [4],0.947
same,NF-kB SEAP reporter activity,RAW-Dual [1]; [5],1.09
Cc1nc(Nc2ncc(C(=O)Nc3c(C)cccc3Cl)s2)cc(N2CCN(CCO)CC2)n1.O (library stock concentration (final ~1000-fold dilution): 10 mM),NF-kB SEAP reporter activity,RAW-Dual [2]; agonist: LPS (TLR4) 0.1 ug/mL,1.33
same,NF-kB SEAP reporter activity,RAW-Dual [2]; [6],0.661
same,NF-kB SEAP reporter activity,RAW-Dual [2]; [7],0.283
same,NF-kB SEAP reporter activity,RAW-Dual [2]; [8],0.215
Cc1nc(Nc2ncc(C(=O)Nc3c(C)cccc3Cl)s2)cc(N2CCN(CCO)CC2)n1.O,NF-kB SEAP reporter activity,RAW-Dual [1]; [4],0.326
same,NF-kB SEAP reporter activity,RAW-Dual [1]; [5],0.715
CC1OC(OC2CCC3(C)C(CCC4(C)C3C=CC35OCC6(CCC(C)(C)CC63)C(O)CC45C)C2(C)CO)C(O)C(OC2OC(CO)C(O)C(O)C2O)C1O (configuration not stated),NF-kB SEAP reporter activity,RAW-Dual [1]; [9],0.319
CC1OC(OC2CCC3(C)C(CCC4(C)C3C=CC35OCC6(CCC(C)(C)CC63)C(O)CC45C)C2(C)CO)C(O)C(OC2OC(CO)C(O)C(O)C2O)C1O (configuration not stated) (library stock concentration (final ~1000-fold dilution): 10 mM),NF-kB SEAP reporter activity,RAW-Dual [3]; agonist: LPS (TLR4) 0.1 ug/mL,0.221
same,NF-kB SEAP reporter activity,RAW-Dual [3]; [6],0.257
same,NF-kB SEAP reporter activity,RAW-Dual [3]; [7],0.0991
same,NF-kB SEAP reporter activity,RAW-Dual [3]; [8],0.143
Clc1ccc(N/N=C(\c2ccccc2)c2ccccn2)nc1 (library stock concentration (final ~1000-fold dilution): 10 mM),NF-kB SEAP reporter activity,RAW-Dual [2]; agonist: LPS (TLR4) 0.1 ug/mL,4.59
same,NF-kB SEAP reporter activity,RAW-Dual [2]; [6],1.18
same,NF-kB SEAP reporter activity,RAW-Dual [2]; [7],0.556
same,NF-kB SEAP reporter activity,RAW-Dual [2]; [8],1.76
NC(=O)c1ccccn1 (library stock concentration (final ~1000-fold dilution): 10 mM),NF-kB SEAP reporter activity,RAW-Dual [2]; agonist: LPS (TLR4) 0.1 ug/mL,1.07
same,NF-kB SEAP reporter activity,RAW-Dual [2]; [6],0.942
same,NF-kB SEAP reporter activity,RAW-Dual [2]; [7],1.06
same,NF-kB SEAP reporter activity,RAW-Dual [2]; [8],0.836
